{
  "source": "PubChem BioAssay",
  "note": "Activity calls are given as the source filed them.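 How the source made its calls: active means viability at or below 10% of carrier control in both of two separate runs; inconclusive means viability at or below 10% in only one of the two runs; inactive means the rest.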",
  "data": [
    {"test": "SK-BR-3 cell growth inhibitors, pilot screen, 24 h, human (AID 572);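 further: compound exposure lasted between 18 and 24 h rather than exactly 24 h; 100% = carrier-treated control wells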", "settings": "SK-BR-3 viability, CellTiter-Glo luminescence, at 10 µM, stronger effect = lower value", "values": [
      {"compound": "Cn1c(=O)c2c(nc(N3CCCCC3)n2CCSc2nc3ccccc3o2)n(C)c1=O", "viability": "100% (inactive)"},
      {"compound": "CCOC(=O)C1=C(C)N=c2s/c(=C\\c3cccn3C)c(=O)n2C1c1cccc(OC)c1OC", "note": "(stereo not given)", "viability": "89% (inactive)"},
      {"compound": "C=CCn1c(SCC(=O)O)nnc1-c1cccc(Cl)c1", "viability": "116% (inactive)"},
      {"compound": "Cc1ccc(S(=O)(=O)N2CCC(C(=O)NCCN3CCCCCC3)CC2)cc1", "viability": "91% (inactive)"},
      {"compound": "CCOC(=O)c1sc(N2C(=O)C(O)=C(C(=O)c3ccco3)C2c2ccccc2)nc1C", "note": "(stereo not given)", "viability": "101% (inactive)"},
      {"compound": "COc1cc(C)nc(NS(=O)(=O)c2ccc(C)cc2)n1", "viability": "122% (inactive)"},
      {"compound": "CCCCC(=O)Nc1nn(CCC)c2nc3ccccc3cc12", "viability": "94% (inactive)"},
      {"compound": "CCCCCOC(=O)CSc1nnc(-c2cc(OC)c(OC)c(OC)c2)o1", "viability": "84.5% (inactive)"},
      {"compound": "O=C(CN1CCN(C(=O)c2ccccc2)CC1)Nc1ncc(Br)cc1Br", "viability": "76.5% (inactive)"},
      {"compound": "O=C(c1ccc2c(c1)OCCO2)C1CCN(C(=O)c2ccc(F)cc2)CC1", "viability": "102% (inactive)"},
      {"compound": "Cc1cc2c(c(=O)n1CCc1ccccc1)C(C(C)C)C(C#N)=C(N)O2", "note": "(stereo not given)", "viability": "95% (inactive)"},
      {"compound": "Cc1cc(NC(=O)Cn2cnc3c(cnn3C(C)(C)C)c2=O)no1", "viability": "91.5% (inactive)"},
      {"compound": "O=C(OCCCCN1C(=O)c2ccccc2C1=O)c1n[nH]c2ccccc12", "viability": "92.5% (inactive)"},
      {"compound": "CCOC(=O)CSc1nnc(-c2ccccc2OC)o1", "viability": "116% (inactive)"},
      {"compound": "O=C(Nn1cnnc1)c1cc2c(s1)CCCC2", "viability": "100% (inactive)"},
      {"compound": "Cc1cc2nc(C3CCN(CC4COc5ccccc5O4)CC3)[nH]c2cc1C", "note": "(stereo not given)", "viability": "98.5% (inactive)"},
      {"compound": "CCOc1ccc(S(=O)(=O)Nc2cccc(Cl)c2)cc1", "viability": "86% (inactive)"},
      {"compound": "O=C(OCc1nnc(-c2ccccc2)o1)c1ccc2ccccc2n1", "viability": "106% (inactive)"},
      {"compound": "COc1ccc(-c2nnc3sc(-c4c(OC)cccc4OC)nn23)cc1", "viability": "105% (inactive)"},
      {"compound": "CC1=Nn2c(nnc2-c2cc(-c3ccccc3)n[nH]2)SC1", "viability": "97.5% (inactive)"},
      {"compound": "COc1cccc(C2C(C#N)=C(N)OC3=C2C(=O)CCC3)c1OC(=O)c1ccco1", "note": "(stereo not given)", "viability": "106% (inactive)"},
      {"compound": "CCN(C1CCCCC1)S(=O)(=O)c1ccc(OC)c(C)c1", "viability": "99% (inactive)"},
      {"compound": "O=C(C1CC1)N1CCc2cc(S(=O)(=O)N(CCO)Cc3ccccc3)ccc21", "viability": "94% (inactive)"},
      {"compound": "COc1ccc(Cl)cc1S(=O)(=O)n1cnc2ccccc21", "viability": "99% (inactive)"},
      {"compound": "CCOC(=O)C(CC)Sc1nc2c(c(=O)[nH]c(=O)n2C)n1C/C=C(/C)Cl", "note": "(stereo not given)", "viability": "97.5% (inactive)"},
      {"compound": "Cc1cc2c(c(=O)o1)C(Cc1ccccc1)C(C#N)=C(N)O2", "note": "(stereo not given)", "viability": "94% (inactive)"},
      {"compound": "Cc1nc2scc(-c3cccs3)c2c(=O)n1-n1cccc1", "viability": "92% (inactive)"},
      {"compound": "Cc1cc(-n2c(C)cc(C(=O)CSc3nc4ccccc4c(=O)n3Cc3ccco3)c2C)no1", "viability": "105% (inactive)"},
      {"compound": "N#Cc1c(NC(=O)c2ccc(Br)o2)n(-c2ccccc2)c2nc3ccccc3nc12", "viability": "86.5% (inactive)"},
      {"compound": "CCC1C(=O)n2nc(-c3ccccc3)cc2N=C1C", "note": "(stereo not given)", "viability": "106% (inactive)"},
      {"compound": "O=C(CN1C(=O)CSC1=O)N1CCc2ccccc2C1", "viability": "100% (inactive)"},
      {"compound": "C1CCc2nnc(-c3nnc4n3CCCCC4)n2CC1", "viability": "86.5% (inactive)"},
      {"compound": "O=C(CCCCCn1c(SCc2ccncc2)nc2ccccc2c1=O)NCc1ccco1", "viability": "80.5% (inactive)"},
      {"compound": "CCSc1nnc(NC(=O)c2nn(C(C)C)c(=O)c3ccccc23)s1", "viability": "99% (inactive)"},
      {"compound": "CN(C)c1ccc2c(c1)OC(N)=C(C#N)C2c1cccc(F)c1", "note": "(stereo not given)", "viability": "92% (inactive)"},
      {"compound": "CN(C)c1ccc(NC(=O)c2cc3c(=O)n4ccccc4nc3n2C)cc1", "viability": "87.5% (inactive)"},
      {"compound": "CC(CN1CCN(C)CC1)OC(=O)c1ccc(Cl)cc1Cl", "note": "(stereo not given)", "viability": "127% (inactive)"},
      {"compound": "COc1ccccc1Nc1ncnc2c1cnn2-c1cccc(C)c1", "viability": "94.5% (inactive)"},
      {"compound": "NCCN1CCN(CCN)CC1", "viability": "106% (inactive)"},
      {"compound": "CCOc1ccc2nc(NC(=O)CSc3nnnn3C3CCCCC3)sc2c1", "viability": "92% (inactive)"}
    ]}
  ]
}
